Consider 7 compounds from PubChem BioAssay (NCATS).

SMILES strings stand for the structures. A number with no mark means an inactive call. Inconclusive results are not listed. Active and inactive are the calls of the source. Unless noted, calls come from the whole dose curve; as a rule, active = well fitted curve in either direction with a large enough effect (not every such curve was filed as active); inconclusive = small, poorly fitted or top-dose-only effect, or another doubt; inactive = flat fitted curve, though single readings scatter.

In experiment [1] the target is Lysosomal acid glucosylceramidase (Homo sapiens) (UniProt P04062). Briefly: Glucocerebrosidase-p2 (AID 348; in the data active = potency below about 10 µM; note: potency is the fitted concentration of half-maximal effect). To be noted: purified GBA, blue fluorogenic substrate, 40 min. A digest of the protocol: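 Normal human glucocerebrosidase (0.2 nM) with blue fluorogenic substrate (80 uM final) in citrate/phosphate pH 5.9 with 10mM sodium taurocholate, 0.01% tween-20; 40 min RT, NaOH/glycine stop; fluorescence Ex 365/Em 440; AC50 from a titration from 0.6 nM upwards.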

Experiment [2] in a line: AP1 Signaling Pathway (AID 357).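 Note: ME-180 reporter cells stimulated with EGF at its EC50 level; % is set by controls: 0 for no effect and ±100 for the full control effect.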 Conditions: ME-180 AP-1-bla reporter, EGF-induced, beta-lactamase ratio, 5 h; at 7.69 µM (top of the series) unless noted. The gist of the method:
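First, ME-180 AP-1-bla cells were cultured overnight at 37 °C in low-serum Opti-MEM. Next, titrated compounds with EC50 EGF were incubated 5 hours. Finally, CCF4 was added for 2.5 hours and the 460/530 nm ratio recorded.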

Experiment [3] has as its target Cytochrome P450 1A2 (Homo sapiens) (UniProt P05177). Briefly: p450-cyp1a2 (AID 410; calls by dose curve; note: potency is the fitted concentration of half-maximal effect). To be noted: recombinant CYP1A2, luciferin-ME demethylation, luminescence; series mostly up to 57 µM. The gist of the method:
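20nM CYP1A2, 100uM Luciferin-ME (=Km), 100mM KPO4; cpd 10 min RT; +NADPH regen, 60 min RT; stop/detect 20 min; luminescence. Normalized to furafylline 57 uM = full inhibition.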

Experiment [4] in a line: NFAT Signaling Pathway (AID 444).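 Note: carbachol stimulus at about its EC50 of 1 µM final; % is set by controls: 0 for no effect and ±100 for the full control effect.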 To be noted: Jurkat NFAT-bla M1, carbachol, beta-lactamase ratio, 5 h; at 7.69 µM (top of the series) unless noted. A digest of the protocol:
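Jurkat cells with NFAT-driven β-lactamase reporter and co-expressed M1 receptor, stimulated with carbachol (final 1 uM, ~EC50), compound titration, 5 h at 37 °C. CCF4 loaded 1 h at RT; 460/530 nm ratio gave %activity and AC50.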

Experiment [5] can be described thus: Stat Signaling Pathway (AID 446).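 Note: ME-180 cervical cancer cells given 40 pM IL-6 alongside compound; SIE-controlled beta-lactamase reporter measured as 460/530 nm FRET emission ratio; % is set by controls: 0 for no effect and ±100 for the full control effect.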 To be noted: ME-180 (cervical carcinoma) SIE beta-lactamase reporter, IL-6 stimulated, 5 h; at 7.69 µM (top of the series) unless noted. The gist of the method: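 Normalization used AC90 stimulation (300 pM IL-6) and AC90 inhibition (125 nM pan-JAK inhibitor at 40 pM IL-6). The underlying signal is SIE-driven beta-lactamase in ME-180 cells after 5 h IL-6 exposure with compound.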

For experiment [6], the target named is Glucocorticoid receptor (Homo sapiens) (UniProt P04150). Description: GR-GFP Redistribution (AID 450;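 active = compounds whose dose series gives a full or clear partial fitted curve of increased nuclear translocation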; note: potency is the fitted concentration of half-maximal effect). Conditions: U2OS GR-GFP nuclear translocation, laser cytometry, 2 h.
Experiment [7] has the same target. Description: GR-EFC Redistribution (AID 451; calls by dose curve; note: potency is the fitted concentration of half-maximal effect). Conditions: CHO-K1 GR-EFC translocation, beta-gal luminescence, 2 h. A digest of the protocol: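 CHO-K1 cells expressing nuclear EA and GR-ED fragments of b-gal; compounds titrated up to 46 uM final, 2 h at 37 C. GR nuclear translocation read as complemented b-gal luminescence after 1 h RT detection.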
Experiment [8] has as its target Mitogen-activated protein kinase 10 (Mus musculus) (UniProt Q61831). Description: JNK3 AlphaScreen Assay (AID 530).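 Note: kinase came from lysate of stimulated human HepG2 cells; signal reports phosphorylation of biotinylated GST-cJun 1-79 at Ser73 with 10 µM ATP; % is set by controls: 0 for no effect and ±100 for the full control effect.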 To be noted: JNK3 lysate, c-Jun phosphorylation; series mostly up to 57.1 µM. The gist of the method: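 HepG2 lysate (IL-1b/TNFa pre-activated) + biotin-GST-cJun 1-79 + anti-pSer73 cJun; cpd titration, 15 min RT; ATP 10 uM start; Tris pH 7.6, MgCl2, DTT, vanadate; beads in EDTA buffer; AlphaScreen.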
(Alpha assays give light when donor and acceptor beads are brought close together.)

Experiment [9] concerns the target 3',5'-cyclic-AMP phosphodiesterase 4B (Homo sapiens) (UniProt Q07343). Description: qHTS Assay for Inhibitors of PDE-IV (AID 607; active = well fitted activation curve with a large enough effect in the main read-out, with a control signal flat, not every such curve was filed as active; note: % of control where 0% means no effect). To be noted: HEK293 ACTOne CNG channel cells, membrane potential fluorescence; series mostly up to 22.9 µM. A digest of the protocol: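 HEK293 ACTOne cells with CNG channel (1000/well), endogenous PDE4; membrane potential dye, compounds up to 22.9 uM final. Fluorescence Ex 535/Em 590; RO 20-1724 (100 uM final) as reference.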
(In general: In qHTS, concentration-response curves come from the screen itself.)

Experiment [10] concerns the target Cytochrome P450 3A4 (Homo sapiens) (UniProt P08684). Description: qHTS Assay for Activators of Cytochrome P450 3A4 (AID 885; active = well fitted curve in the direction sought with a large enough effect; an effect the other way counts as inactive or inconclusive; note: nearly all actives have a fitted effect of over 65% in size). To be noted: recombinant CYP3A4, Luciferin-PPXE luminescence, 60 min; series mostly up to 57.1 µM. A digest of the protocol:
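Human CYP3A4 dealkylates Luciferin-PPXE to luciferin, which luciferase detection converts to light. Substrate was at its KM (25uM), buffer 200mM KPO4, reaction 60 min at RT.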

Experiment [11] can be described thus: Primary qHTS for small molecule stabilizers of the endoplasmic reticulum resident proteome: Secreted ER Calcium Modulated Protein (SERCaMP) assay (AID 1508630; active = well fitted curve in the direction sought with a large enough effect; an effect the other way counts as inactive or inconclusive; note: % is set by controls: 0 for no effect and ±100 for the full control effect). To be noted: SH-SY5Y GLuc-SERCaMP (Gaussia luciferase released on ER calcium loss) secretion, thapsigargin, luminescence; series mostly up to 38.4 µM. A digest of the protocol: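 The SH-SY5Y reporter protocol was run at 3 concentrations up to 38.3 uM (primary) or 11 concentrations (follow-up): 16 h compound, 100 nM thapsigargin for 4 h, then extracellular luciferase luminescence.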

The target in experiment [12] is Cytochrome P450 2C9 (Homo sapiens) (UniProt P11712). Description: qHTS Assay for Inhibitors and Substrates of Cytochrome P450 2C9 (AID 883; active = well fitted curve in the direction sought with a large enough effect; an effect the other way counts as inactive or inconclusive; note: potency is the fitted concentration of half-maximal effect; nearly all actives have a fitted effect of over 60% in size). Conditions: recombinant CYP2C9, luciferin-H luminescence, 60 min; series mostly up to 57.1 µM. A digest of the protocol: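 Human CYP2C9 (10nM) with Luciferin-H at 100uM (its KM) in 25mM KPO4; compound preincubated 10 min at 37C, then NADPH regeneration for 60 min at 37C. Luciferin read by luminescence after detection reagent; normalized to 57uM sulphaphenazole as full inhibition.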

In experiment [13] the target is Cytochrome P450 3A4 (Homo sapiens) (UniProt P08684). Briefly: qHTS Assay for Inhibitors and Substrates of Cytochrome P450 3A4 (AID 884; active = well fitted curve in the direction sought with a large enough effect; an effect the other way counts as inactive or inconclusive; note: potency is the fitted concentration of half-maximal effect; nearly all actives have a fitted effect of over 50% in size). Conditions: recombinant CYP3A4, Luciferin-PPXE luminescence; series mostly up to 57.1 µM. A digest of the protocol:
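Luminescent readout of luciferin produced by CYP3A4 (20 nM) dealkylation of Luciferin-PPXE, 25 uM (its KM). NADPH-driven reaction ran 60 min at RT after 10 min compound preincubation; data scaled to 57 uM ketoconazole as 100% inhibition.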

For experiment [14], the target named is Cytochrome P450 2C19 (Homo sapiens) (UniProt P33261). Description: qHTS Assay for Inhibitors and Substrates of Cytochrome P450 2C19 (AID 899; active = well fitted curve in the direction sought with a large enough effect; an effect the other way counts as inactive or inconclusive; note: % is set by controls: 0 for no effect and ±100 for the full control effect; nearly all actives have a fitted effect of over 60% in size). To be noted: recombinant CYP2C19, luciferin-H EGE luminescence; series mostly up to 57.1 µM. The gist of the method:
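5 nM human CYP2C19 with 10uM Luciferin-H EGE (at KM) in 50mM KPO4, compound preincubated 10 min at 37C, then NADPH regeneration for 60 min at 37C. Luciferin read by luminescence after detection reagent; normalized to 57uM ketoconazole as full inhibition.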

Chain of Cytochrome P450 1A2 (Homo sapiens) (P05177 whole entry, looked up): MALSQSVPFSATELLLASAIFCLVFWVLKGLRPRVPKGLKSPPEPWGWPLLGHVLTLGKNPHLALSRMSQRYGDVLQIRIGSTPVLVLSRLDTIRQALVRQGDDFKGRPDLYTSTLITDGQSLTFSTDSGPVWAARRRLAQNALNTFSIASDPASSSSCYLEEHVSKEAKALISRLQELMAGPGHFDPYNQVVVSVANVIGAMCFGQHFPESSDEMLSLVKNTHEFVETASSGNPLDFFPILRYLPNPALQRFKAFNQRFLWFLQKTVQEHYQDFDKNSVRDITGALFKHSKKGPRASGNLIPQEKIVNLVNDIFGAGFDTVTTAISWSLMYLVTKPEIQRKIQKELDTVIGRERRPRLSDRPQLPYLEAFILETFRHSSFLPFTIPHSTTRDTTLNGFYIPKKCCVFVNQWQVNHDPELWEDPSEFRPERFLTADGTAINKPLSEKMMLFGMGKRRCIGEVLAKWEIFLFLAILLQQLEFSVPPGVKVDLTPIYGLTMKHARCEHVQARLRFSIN
Chain of 3',5'-cyclic-AMP phosphodiesterase 4B (Homo sapiens) (Q07343 whole entry, looked up): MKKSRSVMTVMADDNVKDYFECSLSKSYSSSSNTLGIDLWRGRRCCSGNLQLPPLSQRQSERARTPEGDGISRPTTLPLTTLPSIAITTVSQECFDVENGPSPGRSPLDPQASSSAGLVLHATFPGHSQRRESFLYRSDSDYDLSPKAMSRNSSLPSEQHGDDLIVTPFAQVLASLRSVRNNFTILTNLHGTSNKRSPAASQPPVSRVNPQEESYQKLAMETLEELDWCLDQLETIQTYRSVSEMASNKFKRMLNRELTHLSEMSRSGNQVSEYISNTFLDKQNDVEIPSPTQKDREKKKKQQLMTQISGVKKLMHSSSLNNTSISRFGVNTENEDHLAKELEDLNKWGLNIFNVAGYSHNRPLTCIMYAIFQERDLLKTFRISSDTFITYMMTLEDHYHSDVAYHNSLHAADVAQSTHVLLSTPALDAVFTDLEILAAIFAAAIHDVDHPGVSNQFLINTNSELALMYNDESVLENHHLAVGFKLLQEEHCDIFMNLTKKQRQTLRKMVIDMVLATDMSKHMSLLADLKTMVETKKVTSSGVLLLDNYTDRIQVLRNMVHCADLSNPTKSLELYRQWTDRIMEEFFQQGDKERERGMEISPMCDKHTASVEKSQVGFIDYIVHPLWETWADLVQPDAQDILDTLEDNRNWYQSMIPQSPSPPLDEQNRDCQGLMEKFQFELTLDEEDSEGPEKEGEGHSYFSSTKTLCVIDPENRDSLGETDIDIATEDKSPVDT
Chain of Lysosomal acid glucosylceramidase (Homo sapiens) (P04062 whole entry, looked up): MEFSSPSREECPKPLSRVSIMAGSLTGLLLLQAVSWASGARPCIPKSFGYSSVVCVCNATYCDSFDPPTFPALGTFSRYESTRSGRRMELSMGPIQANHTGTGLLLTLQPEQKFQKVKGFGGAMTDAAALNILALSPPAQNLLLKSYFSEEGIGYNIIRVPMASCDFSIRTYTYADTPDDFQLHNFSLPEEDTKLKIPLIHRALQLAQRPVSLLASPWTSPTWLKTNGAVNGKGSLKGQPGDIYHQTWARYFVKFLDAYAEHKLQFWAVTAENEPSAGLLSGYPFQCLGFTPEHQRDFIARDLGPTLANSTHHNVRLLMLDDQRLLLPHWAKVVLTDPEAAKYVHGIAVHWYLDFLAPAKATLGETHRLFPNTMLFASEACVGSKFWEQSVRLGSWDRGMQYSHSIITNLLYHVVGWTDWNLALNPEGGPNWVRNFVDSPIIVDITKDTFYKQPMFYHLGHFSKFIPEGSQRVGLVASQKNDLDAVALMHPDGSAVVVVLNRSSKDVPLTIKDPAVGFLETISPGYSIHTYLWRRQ
Chain of Cytochrome P450 3A4 (Homo sapiens) (P08684 whole entry, looked up): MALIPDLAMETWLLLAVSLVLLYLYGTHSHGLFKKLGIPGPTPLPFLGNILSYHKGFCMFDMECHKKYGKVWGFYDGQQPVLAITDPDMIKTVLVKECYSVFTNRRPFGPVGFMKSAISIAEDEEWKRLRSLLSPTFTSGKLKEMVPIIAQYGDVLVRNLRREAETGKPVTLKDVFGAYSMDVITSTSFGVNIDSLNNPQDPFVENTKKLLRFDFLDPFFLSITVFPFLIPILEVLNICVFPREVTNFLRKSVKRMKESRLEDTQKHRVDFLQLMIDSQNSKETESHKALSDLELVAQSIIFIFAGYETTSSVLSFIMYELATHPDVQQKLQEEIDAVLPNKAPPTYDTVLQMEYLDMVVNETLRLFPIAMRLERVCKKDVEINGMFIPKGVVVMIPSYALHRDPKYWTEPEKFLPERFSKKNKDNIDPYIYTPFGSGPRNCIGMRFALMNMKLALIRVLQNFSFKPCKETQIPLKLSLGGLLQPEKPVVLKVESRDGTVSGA
Chain of Glucocorticoid receptor (Homo sapiens) (P04150 whole entry, looked up, the tested form may be a part): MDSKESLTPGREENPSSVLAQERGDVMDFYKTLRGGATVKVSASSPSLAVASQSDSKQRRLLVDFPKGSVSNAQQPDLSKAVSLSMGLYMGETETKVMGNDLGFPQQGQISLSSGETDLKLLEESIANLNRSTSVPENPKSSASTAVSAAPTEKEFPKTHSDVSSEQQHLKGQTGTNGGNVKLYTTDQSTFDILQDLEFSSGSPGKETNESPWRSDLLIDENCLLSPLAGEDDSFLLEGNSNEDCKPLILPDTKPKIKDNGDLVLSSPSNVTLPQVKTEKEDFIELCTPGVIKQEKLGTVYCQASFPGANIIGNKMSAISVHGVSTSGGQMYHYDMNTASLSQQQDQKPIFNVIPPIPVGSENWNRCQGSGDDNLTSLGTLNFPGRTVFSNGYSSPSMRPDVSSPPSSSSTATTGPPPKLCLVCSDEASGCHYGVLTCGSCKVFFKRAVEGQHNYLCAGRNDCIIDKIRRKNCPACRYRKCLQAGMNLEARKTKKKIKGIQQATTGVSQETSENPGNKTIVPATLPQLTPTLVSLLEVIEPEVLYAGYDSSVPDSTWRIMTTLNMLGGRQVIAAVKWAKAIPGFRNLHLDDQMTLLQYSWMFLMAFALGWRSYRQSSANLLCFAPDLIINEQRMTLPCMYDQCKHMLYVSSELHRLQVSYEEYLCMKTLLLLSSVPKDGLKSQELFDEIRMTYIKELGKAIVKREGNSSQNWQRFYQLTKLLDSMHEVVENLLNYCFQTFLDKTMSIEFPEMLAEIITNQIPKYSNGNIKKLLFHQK
Chain of Cytochrome P450 2C9 (Homo sapiens) (P11712 whole entry, looked up): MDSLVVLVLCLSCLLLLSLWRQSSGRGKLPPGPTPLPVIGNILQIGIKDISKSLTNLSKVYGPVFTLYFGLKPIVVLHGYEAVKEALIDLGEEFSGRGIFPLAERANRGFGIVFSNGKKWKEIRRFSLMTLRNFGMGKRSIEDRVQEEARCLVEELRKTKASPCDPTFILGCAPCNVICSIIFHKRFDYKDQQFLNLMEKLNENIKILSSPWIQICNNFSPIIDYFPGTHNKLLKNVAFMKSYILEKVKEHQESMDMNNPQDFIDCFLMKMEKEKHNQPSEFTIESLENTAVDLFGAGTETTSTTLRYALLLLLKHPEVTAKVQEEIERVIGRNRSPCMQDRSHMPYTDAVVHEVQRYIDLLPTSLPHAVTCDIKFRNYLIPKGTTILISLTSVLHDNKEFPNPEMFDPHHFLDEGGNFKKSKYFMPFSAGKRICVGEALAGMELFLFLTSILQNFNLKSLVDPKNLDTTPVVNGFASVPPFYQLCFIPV
Chain of Cytochrome P450 2C19 (Homo sapiens) (P33261 whole entry, looked up): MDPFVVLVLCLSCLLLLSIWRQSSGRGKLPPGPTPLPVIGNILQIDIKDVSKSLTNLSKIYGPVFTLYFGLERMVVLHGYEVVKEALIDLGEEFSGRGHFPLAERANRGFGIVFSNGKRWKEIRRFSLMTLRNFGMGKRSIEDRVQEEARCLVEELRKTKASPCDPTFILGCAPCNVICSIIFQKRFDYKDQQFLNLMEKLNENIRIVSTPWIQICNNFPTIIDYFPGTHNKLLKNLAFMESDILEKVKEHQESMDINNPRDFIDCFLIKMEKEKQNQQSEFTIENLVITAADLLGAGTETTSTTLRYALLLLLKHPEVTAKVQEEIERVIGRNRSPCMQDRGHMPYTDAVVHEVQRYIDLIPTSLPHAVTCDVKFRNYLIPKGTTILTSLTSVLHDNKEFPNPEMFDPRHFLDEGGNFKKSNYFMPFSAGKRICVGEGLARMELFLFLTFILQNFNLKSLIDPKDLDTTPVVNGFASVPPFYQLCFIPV

As to `COc1ccc(-n2c(=O)c(CCc3ccccc3)nc3cnc(N(C)C)nc32)cc1`, the Potency was > 11.4 µM in experiment [1], 3.16 µM (active) in [3], > 9.22 µM in [6] and > 46 µM in [7]. The activity change, negative = inhibition in experiment [2] was 0.546%; in [4], -2.06%. Moreover, the activity, negative = inhibition in experiment [5] is 0.00123%. In addition, the Potency entry in experiment [8], in experiment [9] and in [10] was “inactive” throughout. The result in experiment [11] was inactive.

As for `Cn1c(=O)c(CCc2ccccc2)nc2cncnc21`, the Potency in [1] is > 11.4 µM; in experiment [3] it was 7.94 µM (active); in [6] it was > 9.22 µM; in [7], > 46 µM. Further, the activity change, negative = inhibition was -10.9% in experiment [2] and -3.66% in [4]. The activity, negative = inhibition in experiment [5] is -13.2%. The Potency entry in [8], in experiment [9] and in experiment [10] was “inactive” in each case. For the same compound, in [11], the outcome was inactive.

With `COc1ccc(Oc2ncc3nc(-c4cccs4)c(=O)n(C)c3n2)cc1`, the Potency in experiment [1] is > 11.4 µM; in [3] it was 3.16 µM (active); in [6], > 9.22 µM; in experiment [7] it was > 46 µM; in experiment [12], 3.16 µM (active); in experiment [13], 3.98 µM (active). Moreover, the activity change, negative = inhibition in experiment [2] is 18.3%; in experiment [4], 28.2%. In [5], the activity, negative = inhibition is 27.9%. In addition, the Potency entry in [8], in experiment [9] and in experiment [10] was “inactive” in each case. Besides, the result in experiment [11] was inactive.

As for `O=c1cnc2cnc(OCc3ccccc3)nc2n1Cc1ccc(F)cc1`, the Potency in experiment [1] was > 11.4 µM; in experiment [3], 12.6 µM (active); in experiment [6] it was > 9.22 µM; in [7] it was > 46 µM; in [13] it was 5.01 µM (active). Also, the activity change, negative = inhibition in experiment [2] is -29.4%; in [4], -14.6%. Also, in [5], the activity, negative = inhibition was -21.4%. Also, the Potency entry in experiment [8] and in [10] was “inactive” in each case. Also, the outcome in experiment [11] was inactive.

Consider `CN(C)c1ncc2ncc(=O)n(C)c2n1`, for which the Potency was > 11.4 µM in experiment [1], 6.31 µM (active) in experiment [3], > 9.22 µM in [6] and > 46 µM in [7]. The activity change, negative = inhibition was -20.1% in experiment [2] and 0.153% in experiment [4]. Besides, the activity, negative = inhibition in [5] is -5.5%. Further, the Potency result in experiment [8] and in experiment [9] was “inactive” in each case. The outcome in [11] was inactive.

As for `COc1ncc2ncc(=O)n(CCC#N)c2n1`, the Potency in [1] is > 11.4 µM; in [3], 20 µM (active); in experiment [6] it was > 9.22 µM; in [7], > 46 µM. Also, the activity change, negative = inhibition in experiment [2] is 1.28%; in [4] it was -1.77%. The activity, negative = inhibition in [5] was -9.79%. Also, the Potency result in experiment [8] and in experiment [9] was “inactive” throughout. Moreover, the outcome in experiment [11] was inactive.

On to `N#CCCn1c(=O)cnc2cnc(OCc3ccccc3)nc21`, for which the Potency in experiment [1] was > 11.4 µM; in experiment [3], 12.6 µM (active); in experiment [6], > 9.22 µM; in experiment [7] it was > 46 µM. The activity change, negative = inhibition was -4.07% in experiment [2] and 0.323% in experiment [4]. Further, the activity, negative = inhibition in [5] is -5.03%. Also, the Potency entry in [8], in experiment [9] and in [14] was “inactive” throughout. In addition, in experiment [11], the outcome was inactive.
